Screens as filed in PubChem BioAssay.
DT40 TDP1 no CPT: qHTS for Inhibitors of human tyrosyl-DNA phosphodiesterase 1 (TDP1): qHTS in cells in absence of CPT; DT40 Tdp1-/- hTDP1 cells, no CPT, ATP luminescence, 48 h; Potency, µM (doses to about 46.2 µM), for the others: at the highest dose activity change, negative = growth inhibition, usual class: inhibitors; 420,000 tested, 15% active; AID 686978, 2013; note: potency is the fitted concentration of half-maximal effect; nearly all actives have a fitted effect of over 55% in size
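Growth of hTDP1-complemented DT40 Tdp1-knockout cells is measured by ATP luminescence after at least 48 hr compound exposure at 37 °C, with DMSO substituting for the 20 nM CPT used in the parallel screen.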
Six1-Eya2 inh: qHTS Assay for Inhibitors of the Six1/Eya2 Interaction; activity change, % (test concentration not listed); AlphaScreen GST-Six1/His-Eya2 binding, biochemical; hits give low values; 360,000 tested, 0.56% active; in the data active = activity change below about -65%; inconclusive = mostly about -30% to -63%
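Homogeneous AlphaScreen proximity assay pairing GST-Six1 with His-tagged Eya2 (added as 5X mix: 250 nM and 500 nM) in 50 mM Tris pH 8.0, 300 mM NaCl, 1 mM TCEP. Glutathione donor and nickel acceptor beads; 1 h, 37 °C, dark.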
TDP1 inh: qHTS Assay for Inhibitors of Tyrosyl-DNA Phosphodiesterase (TDP1); AID 485290, 2010; recombinant TDP1, AlphaScreen DNA substrate cleavage; 350,000 tested, 0.28% active; Potency, µM (top dose mostly 130 µM), for inactives: at the top dose activity change, negative = inhibition, most hits filed as inhibitors; Tyrosyl-DNA phosphodiesterase 1 (Homo sapiens), Q9NUW8; note: potency is the fitted concentration of half-maximal effect; nearly all actives have a fitted effect of over 40% in size
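Compounds were preincubated with Tdp1 (1 nM final) for 15 min at room temperature before substrate (15 nM final) started a 5 min reaction; beads (10 ug/ml final) were then added for 10 min before AlphaScreen detection.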
CtBP-E1A blk: qHTS Assay for Inhibitors of the CtBP/E1A Interaction | AlphaScreen GST-E1A/His-CtBP binding, 1536-well; hits give low values | activity change, % (no concentration beside the values) | 340,000 tested, 0.49% active | AID 651724, 2012; in the data active = activity change below about -65%; inconclusive = mostly about -30% to -63%
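GST-E1A and His-tagged CtBP (125 nM each as 5X stock) were preincubated with pin-transferred compound for 2 h at 37 °C in the dark, then glutathione donor and nickel acceptor beads were added for 1 h before AlphaScreen reading.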
IL-1B inflam inh: qHTS for Inhibitors of Inflammasome Signaling: IL-1-beta AlphaLISA Primary Screen | THP-1 LPS/ATP IL-1B secretion, AlphaLISA, 16 h; hits give low values | activity change, % at 57.5 µM | 360,000 tested, 4.7% active | AID 743279, 2014; in the data active = activity change below about -50%; inconclusive = mostly about -30% to -49%
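Secreted IL-1B measured by AlphaLISA bead assay after 16 h compound exposure of THP-1 cells; compounds (final up to 57.5 uM) added 1 h before LPS (250 ng/mL) and ATP (1.25 mM) stimulation; lower signal means less secretion.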
TDP1 cell CPT: qHTS for Inhibitors of human tyrosyl-DNA phosphodiesterase 1 (TDP1): qHTS in cells in presence of CPT. chicken DT40 Tdp1-/-;hTDP1 cells + 20 nM CPT, ATP luminescence, 48 h. Potency, µM (doses to about 46.2 µM), inactives show at the top dose activity change, negative = growth inhibition, usual class: inhibitors. 420,000 tested, 12% active. AID 686979, 2013; note: potency is the fitted concentration of half-maximal effect; nearly all actives have a fitted effect of over 55% in size
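Chicken DT40 Tdp1-/- cells complemented with human TDP1, 400 cells/well, exposed to compounds plus 20 nM camptothecin for at least 48 h at 37 C; viability read as ATP content by CellTiter-Glo luminescence.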
Starred values were filed as active, the others as inactive; ? = inconclusive; . = no result shown; [ ] = remark or other dose. Most compounds without a hit are left out; they make up all but 18% or so of the library. Unless noted, calls come from the whole dose curve; as a rule, active = well fitted curve in the direction sought with a large enough effect; inconclusive = small, poorly fitted or top-dose-only effect, or another doubt; inactive = no such curve, though single readings can be large; an effect the other way counts as inactive or inconclusive. % is set by controls: 0 for no effect and ±100 for the full control effect.

SMILES	DT40 TDP1 no CPT	Six1-Eya2 inh	TDP1 inh	CtBP-E1A blk	IL-1B inflam inh	TDP1 cell CPT
CCCCNCC1C(Oc2ccc(Cl)cc2)C(=O)N1c1ccccc1C (configuration not stated)	15µM*	8	1%	3	-196*	?
Cc1ccc(S(=O)Cc2nc(-c3ccc(C(=O)NC(C)c4ccccc4)cc3)oc2C)cc1 (configuration not stated)	15µM*	.	8%	.	.	?
CCNc1nc(NCc2ccccc2)nc(SCC(N)=O)n1	?	1	8%	0	10	1%
CNC(=S)N=Nc1c(O)[nH]c2ccccc12	-6%	-70*	3%	-69*	10	-7%
CCOC(=O)c1ccc(NC(=O)COc2ccc(S(=O)(=O)NC(C)CC)cc2)cc1 (configuration not stated)	1%	4	8%	-3	19	-25%
COc1ccc(CCNC(=O)Cc2ccc(OCc3ccccc3)c(OC)c2[N+](=O)[O-])cc1OCc1ccccc1	8.2µM*	-11	-2%	-3	30	23µM*
CC(=O)Nc1cccc(NC(=O)CSc2ccc(-c3cccnc3)nn2)c1	-34%	-1	8%	1	13	-9%
COc1cc(NC(=O)CCl)ccc(=O)c1	18µM*	2	.	-8	-14	13µM*
CC(=O)c1cccc(NC(=O)c2cc(C)nc3c2c(C)nn3-c2cccc(Cl)c2C)c1	18µM*	.	0%	.	.	?
COC(=O)c1ccc(COc2cccnc2[N+](=O)[O-])cc1	-25%	-6	10%	-3	-6	-1%
COc1ccc2oc(-c3ccc(C)c(NC(=O)c4ccc5c(c4)OCCO5)c3)nc2c1	16µM*	.	5%	.	.	?
COc1ccc2c(c1)[C@H]1[C@H](CO2)[C@H](c2ccccc2)[C@]2(C)C(=O)N[C@@H](C)C(=O)N12	.	.	1%	.	.	.
CC(C)Nc1cc(C(F)(F)F)nc(-c2ccccn2)n1	18µM*	-3	2%	-2	-16	18µM*
CCN1C(=O)c2ccccc2Sc2ccc(NC(=O)Nc3ccc(C(C)=O)cc3)cc21	21µM*	.	6%	.	.	?
COc1ccccc1NC(=O)CN1CCN(CC(=O)Nc2cc(C)ccc2OC)CC1	-28%	-6	.	2	17	-23%
CNc1oc(/C=C/c2cccc(OC)c2)nc1C#N	?	4	.	.	?	-24%
COc1ccc(OC)c(CCNC(=O)CCc2cn(Cc3cc(C)ccc3C)c3ccccc23)c1	?	.	8%	.	.	?
COc1cc(/C=C2\SC(=O)N(CCNC(=O)c3c(C)noc3C)C2=O)cc(OC)c1OC	16µM*	-8	0%	?	?	?
CC1(C(=O)NCc2cccs2)Cc2c(-c3ccc(C(N)=O)cc3)ccnc2O1 (configuration not stated)	3.3µM*	-8	.	2	43	2.6µM*
COc1ccc(/C=C2\C(=O)NC(=O)c3ccccc32)cc1OC	1.5µM*	16	.	-5	51	1.6µM*
CN(C)C(=O)c1cccc(-c2cnc3c(NC=O)cc(-c4cccc(F)c4)cn23)c1	15µM*	?	.	?	2	21µM*
CCOC(=O)c1c(C)[nH]c(C(=O)OCc2ccc(F)cc2)c1C	2%	4	0%	1	-22	-9%
CN(C)S(=O)(=O)c1ccc(S(=O)(=O)N(Cc2ccco2)Cc2ccccc2Cl)cc1	16µM*	2	-2%	16	9	21µM*
CSc1nc(C)c(C(=O)C[n+]2ccccc2C)cc1C#N	?	1	3%	1	?	?
Cc1ccc2[nH]cc(C(=O)NCc3cccs3)c(=O)c2c1	23µM*	-10	0%	10	-71*	23µM*
